According to the supplement of paper PMC6897291:

Assays:
[1] = system: U-2932; test: growth inhibition by drug alone (1 - RLU/untreated control) (fraction); higher = stronger inhibition; details: 177Lu-lilotomab satetraxetan 0 ug/ml
How it was run: (§1)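 With or without 18 h pretreatment by a radiolabelled anti-CD37 antibody conjugate (~600 MBq/mg; 0.5 µg/ml RIVA, 1 µg/ml U-2932), RIVA and U-2932 cells were washed and plated at 3,000 cells/well. Pre-printed compound doses were 10/100 nM for RIVA and 10/1,000 nM for U-2932. Growth inhibition uses RealTime-Glo RLU relative to the untreated no-drug wells. The calculation is 1 − RLU/mean of 48 such wells per plate, with reads daily from day 3 after 1 h at 37°C.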

[2] = system: RIVA; test: as above; details: 177Lu-lilotomab satetraxetan 0 ug/ml
How it was run: as §1

[3] = system: U-2932; test: growth inhibition by drug plus 177Lu-lilotomab satetraxetan (1 - RLU/untreated control) (fraction); higher = stronger inhibition; details: 177Lu-lilotomab satetraxetan 1 ug/ml
How it was run: as §1

[4] = system: RIVA; test: as above; details: 177Lu-lilotomab satetraxetan 0.5 ug/ml
How it was run: as §1

C=CCn1c(=O)c2cnc(Nc3ccc(N4CCN(C)CC4)cc3)nc2n1-c1cccc(C(C)(C)O)n1
growth inhibition by drug alone ([1]; 10 nM, time (day): 3): 0.112 | growth inhibition by drug alone ([1]; 10 nM, time (day): 4): 0.069 | growth inhibition by drug alone ([1]; 10 nM, time (day): 5): -0.0363 | growth inhibition by drug alone ([1]; 10 nM, time (day): 6): -0.19 | growth inhibition by drug alone ([1]; 1000 nM, time (day): 3): 0.86 | growth inhibition by drug alone ([1]; 1000 nM, time (day): 4): 0.895 | growth inhibition by drug alone ([1]; 1000 nM, time (day): 5): 0.914 | growth inhibition by drug alone ([1]; 1000 nM, time (day): 6): 0.936 | growth inhibition by drug alone ([2]; 10 nM, time (day): 3): -0.0778 | growth inhibition by drug alone ([2]; 10 nM, time (day): 4): -0.0715 | growth inhibition by drug alone ([2]; 10 nM, time (day): 5): -0.175 | growth inhibition by drug alone ([2]; 10 nM, time (day): 6): -0.482 | growth inhibition by drug alone ([2]; 100 nM, time (day): 3): -0.508 | growth inhibition by drug alone ([2]; 100 nM, time (day): 4): -0.354 | growth inhibition by drug alone ([2]; 100 nM, time (day): 5): -0.45 | growth inhibition by drug alone ([2]; 100 nM, time (day): 6): -0.813 | growth inhibition by drug plus 177Lu-lilotomab satetraxetan ([3]; 10 nM, time (day): 3): -0.0165 | growth inhibition by drug plus 177Lu-lilotomab satetraxetan ([3]; 10 nM, time (day): 4): 0.0521 | growth inhibition by drug plus 177Lu-lilotomab satetraxetan ([3]; 10 nM, time (day): 5): 0.116 | growth inhibition by drug plus 177Lu-lilotomab satetraxetan ([3]; 10 nM, time (day): 6): 0.141 | growth inhibition by drug plus 177Lu-lilotomab satetraxetan ([3]; 1000 nM, time (day): 3): 0.884 | growth inhibition by drug plus 177Lu-lilotomab satetraxetan ([3]; 1000 nM, time (day): 4): 0.926 | growth inhibition by drug plus 177Lu-lilotomab satetraxetan ([3]; 1000 nM, time (day): 5): 0.954 | growth inhibition by drug plus 177Lu-lilotomab satetraxetan ([3]; 1000 nM, time (day): 6): 0.971 | growth inhibition by drug plus 177Lu-lilotomab satetraxetan ([4]; 10 nM, time (day): 3): 0.447 | growth inhibition by drug plus 177Lu-lilotomab satetraxetan ([4]; 10 nM, time (day): 4): 0.527 | growth inhibition by drug plus 177Lu-lilotomab satetraxetan ([4]; 10 nM, time (day): 5): 0.532 | growth inhibition by drug plus 177Lu-lilotomab satetraxetan ([4]; 10 nM, time (day): 6): 0.552 | growth inhibition by drug plus 177Lu-lilotomab satetraxetan ([4]; 100 nM, time (day): 3): -0.0318 | growth inhibition by drug plus 177Lu-lilotomab satetraxetan ([4]; 100 nM, time (day): 4): 0.133 | growth inhibition by drug plus 177Lu-lilotomab satetraxetan ([4]; 100 nM, time (day): 5): 0.152 | growth inhibition by drug plus 177Lu-lilotomab satetraxetan ([4]; 100 nM, time (day): 6): 0.222
